# Assay results from PMC5540273 (PLoS ONE, 2017).
# “And” between values parts separate entries of the source, which are not always exact repeats. Identical values can stand only once. Like-named read-outs stand apart in the source and are kept apart here.
# Columns and labels:
# Settings in all cases: concentration: 1 μM, replicates: in singlicate, n = 1
# BLK = test system: BLK
# BMPR1A = test system: BMPR1A
# BMPR1B = test system: BMPR1B
# BMPR2 = test system: BMPR2
# BMX = test system: BMX
# BRAF = test system: BRAF
# BRK = test system: T1, BRK
# T1 construct: gene PTK6
# BRSK1 = test system: BRSK1
# BRSK2 = test system: BRSK2
# BTK = test system: BTK
# BUB1 = test system: BUB1
# CAMK1B = test system: CAMK1B
# CAMK1D = test system: CAMK1D
# CAMK1G = test system: CAMK1G
# CAMK1 = test system: CAMK1
# CAMK2A = test system: CAMK2A
# CAMK2B = test system: CAMK2B
# CAMK2D = test system: CAMK2D
# CAMK2G = test system: CAMK2G
# CAMK4 = test system: CAMK4
# 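Note: KINOMEscan kinase panel screen.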
compound,measurement,setting,value
CC(C)Oc1ccc2c(-c3ccnc(Nc4ccc(N5CCN(C)CC5)cc4)n3)cnn2n1 [GW696155],%Inh,BLK,23%
same,%Inh,BMPR1A,0%
same,%Inh,BMPR1B,90.5%
same,%Inh,BMPR2,19%
same,%Inh,BMX,4%
same,%Inh,BRAF,43%
same,%Inh,BRK,6%
same,%Inh,BRSK1,0%
same,%Inh,BRSK2,0%
same,%Inh,BTK,20%
same,%Inh,BUB1,99.4%
same,%Inh,CAMK1B,96.3%
same,%Inh,CAMK1D,97.8%
same,%Inh,CAMK1G,56%
same,%Inh,CAMK1,71%
same,%Inh,CAMK2A,44%
same,%Inh,CAMK2B,31%
same,%Inh,CAMK2D,54%
same,%Inh,CAMK2G,48%
same,%Inh,CAMK4,0%
CN(C(=O)c1ccc(-c2cc(-c3c[nH]nc3-c3ccccn3)ccn2)cc1)C1CCOCC1 [GW810083],%Inh,BLK,22%
same,%Inh,BMPR1A,0%
same,%Inh,BMPR1B,0%
same,%Inh,BMPR2,24%
same,%Inh,BMX,0%
same,%Inh,BRAF,0%
same,%Inh,BRK,4%
same,%Inh,BRSK1,3%
same,%Inh,BRSK2,8%
same,%Inh,BTK,16%
same,%Inh,BUB1,0%
same,%Inh,CAMK1B,41%
same,%Inh,CAMK1D,20%
same,%Inh,CAMK1G,0%
same,%Inh,CAMK1,0%
same,%Inh,CAMK2A,0%
same,%Inh,CAMK2B,0%
same,%Inh,CAMK2D,0%
same,%Inh,CAMK2G,17%
same,%Inh,CAMK4,20%
NCCNS(=O)(=O)c1ccc(-c2ccnc3[nH]ccc23)cc1 [GSK977617],%Inh,BLK; 1 µM,49% and 16%
same,%Inh,BMPR1A; 1 µM,10% and 0%
same,%Inh,BMPR1B; 1 µM,0% and 22%
same,%Inh,BMPR2; 1 µM,18% and 27%
same,%Inh,BMX; 1 µM,2% and 0%
same,%Inh,BRAF,0%
same,%Inh,BRK; 1 µM,0% and 9%
same,%Inh,BRSK1; 1 µM,28% and 5%
same,%Inh,BRSK2; 1 µM,25% and 0%
same,%Inh,BTK,0%
same,%Inh,BUB1; 1 µM,69% and 81%
same,%Inh,CAMK1B; 1 µM,52% and 70%
same,%Inh,CAMK1D; 1 µM,78% and 72%
same,%Inh,CAMK1G; 1 µM,44% and 21%
same,%Inh,CAMK1; 1 µM,58% and 42%
same,%Inh,CAMK2A; 1 µM,16% and 6%
same,%Inh,CAMK2B; 1 µM,2% and 0%
same,%Inh,CAMK2D; 1 µM,42% and 23%
same,%Inh,CAMK2G; 1 µM,42% and 20%
same,%Inh,CAMK4; 1 µM,59% and 44%
Cc1ccc(NC(=O)c2ccnc(N3CCN(C)CC3)c2)cc1-c1ccc(C(=O)NCC2CC2)cc1 [GW775604],%Inh,BLK,0%
same,%Inh,BMPR1A,0%
same,%Inh,BMPR1B,0%
same,%Inh,BMPR2,0%
same,%Inh,BMX,0%
same,%Inh,BRAF,0%
same,%Inh,BRK,0%
same,%Inh,BRSK1,0%
same,%Inh,BRSK2,0%
same,%Inh,BTK,0%
same,%Inh,BUB1,0%
same,%Inh,CAMK1B,0%
same,%Inh,CAMK1D,0%
same,%Inh,CAMK1G,0%
same,%Inh,CAMK1,0%
same,%Inh,CAMK2A,0%
same,%Inh,CAMK2B,0%
same,%Inh,CAMK2D,0%
same,%Inh,CAMK2G,0%
same,%Inh,CAMK4,0%
COc1ccc(Nc2ncc(C#N)c(Nc3ccccc3C(N)=O)n2)cc1N1CCN(C)CC1.Cl [GSK1558669],%Inh,BLK,99.8%
same,%Inh,BMPR1A,0%
same,%Inh,BMPR1B,80%
same,%Inh,BMPR2,92%
same,%Inh,BMX,75%
same,%Inh,BRAF,98.6%
same,%Inh,BRK,99.7%
same,%Inh,BRSK1,90.9%
same,%Inh,BRSK2,88%
same,%Inh,BTK,97.2%
same,%Inh,BUB1,87%
same,%Inh,CAMK1B,100%
same,%Inh,CAMK1D,99.1%
same,%Inh,CAMK1G,83%
same,%Inh,CAMK1,95.6%
same,%Inh,CAMK2A,92.5%
same,%Inh,CAMK2B,78%
same,%Inh,CAMK2D,83%
same,%Inh,CAMK2G,86%
same,%Inh,CAMK4,0%
O=c1cc(N2CCOCC2)nc2n(Cc3cccc(C(F)(F)F)c3)ccn12 [GSK2297543],%Inh,BLK,16%
same,%Inh,BMPR1A,0%
same,%Inh,BMPR1B,0%
same,%Inh,BMPR2,0%
same,%Inh,BMX,20%
same,%Inh,BRAF,0%
same,%Inh,BRK,2%
same,%Inh,BRSK1,0%
same,%Inh,BRSK2,7%
same,%Inh,BTK,0%
same,%Inh,BUB1,13%
same,%Inh,CAMK1B,36%
same,%Inh,CAMK1D,6%
same,%Inh,CAMK1G,0%
same,%Inh,CAMK1,4%
same,%Inh,CAMK2A,0%
same,%Inh,CAMK2B,0%
same,%Inh,CAMK2D,0%
same,%Inh,CAMK2G,4%
same,%Inh,CAMK4,0%
CC(C)(CN)c1nc(-c2ccc(Cl)c(O)c2)c(-c2ccncc2)[nH]1.O=C(O)C(F)(F)F [SB-477794],%Inh,BLK; 1 µM,98.2% and 98%
same,%Inh,BMPR1A; 1 µM,37% and 47%
same,%Inh,BMPR1B,99.9%
same,%Inh,BMPR2; 1 µM,32% and 33%
same,%Inh,BMX; 1 µM,0% and 40%
same,%Inh,BRAF; 1 µM,97.8% and 98.5%
same,%Inh,BRK; 1 µM,99.7% and 99.6%
same,%Inh,BRSK1; 1 µM,0% and 20%
same,%Inh,BRSK2; 1 µM,0% and 22%
same,%Inh,BTK; 1 µM,43% and 71%
same,%Inh,BUB1; 1 µM,100% and 98.2%
same,%Inh,CAMK1B; 1 µM,24% and 3%
same,%Inh,CAMK1D; 1 µM,10% and 9%
same,%Inh,CAMK1G,0%
same,%Inh,CAMK1; 1 µM,19% and 13%
same,%Inh,CAMK2A,0%
same,%Inh,CAMK2B,0%
same,%Inh,CAMK2D; 1 µM,11% and 0%
same,%Inh,CAMK2G; 1 µM,0% and 17%
same,%Inh,CAMK4,0%
CC(=O)Nc1ccc(COc2ccc(Nc3ccnc4cc(-c5ccccn5)ccc34)cc2)cc1.Cl [GW440148],%Inh,BLK,53%
same,%Inh,BMPR1A,0%
same,%Inh,BMPR1B,0%
same,%Inh,BMPR2,1%
same,%Inh,BMX,17%
same,%Inh,BRAF,0%
same,%Inh,BRK,57%
same,%Inh,BRSK1,0%
same,%Inh,BRSK2,0%
same,%Inh,BTK,0%
same,%Inh,BUB1,5%
same,%Inh,CAMK1B,23%
same,%Inh,CAMK1D,10%
same,%Inh,CAMK1G,7%
same,%Inh,CAMK1,20%
same,%Inh,CAMK2A,0%
same,%Inh,CAMK2B,0%
same,%Inh,CAMK2D,18%
same,%Inh,CAMK2G,21%
same,%Inh,CAMK4,0%
Fc1ccc(-c2nn3c(OCC(F)(F)F)cccc3c2-c2ccncc2)cc1 [GW514784],%Inh,BLK,43%
same,%Inh,BMPR1A,0%
same,%Inh,BMPR1B,0%
same,%Inh,BMPR2,1%
same,%Inh,BMX,2%
same,%Inh,BRAF,44%
same,%Inh,BRK,1%
same,%Inh,BRSK1,0%
same,%Inh,BRSK2,0%
same,%Inh,BTK,31%
same,%Inh,BUB1,99%
same,%Inh,CAMK1B,0%
same,%Inh,CAMK1D,7%
same,%Inh,CAMK1G,0%
same,%Inh,CAMK1,0%
same,%Inh,CAMK2A,0%
same,%Inh,CAMK2B,0%
same,%Inh,CAMK2D,0%
same,%Inh,CAMK2G,22%
same,%Inh,CAMK4,0%
